Measured values reported in PubChem BioAssay.
Inconclusive results are not listed. The list shows a part of the results. Calls of active or inactive are those of the source.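 Rule for the calls, unless noted: active = GFP signal, as percent of the solvent control, above the screen mean plus 3 SD, about 149; inconclusive = no reading because the compound's own fluorescence upset strain identification; inactive = the rest.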

Experiments:
[1] = yeast TOR pathway RPL19A-GFP modulators, primary screen, cell-based, S. cerevisiae, multiplex flow cytometry (AID 1862; in the data active = percent of DMSO control GFP below about 86%;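 note: lower values mimic rapamycin by blocking the RPL19A rise seen in DMSO cells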); conditions: S. cerevisiae RPL19A-GFP strain, flow cytometry fluorescence, 3 h; at 10 µM; stronger effect = lower value
[2] = modulators of MEP2-GFP levels in yeast, primary screen, S. cerevisiae, multiplex flow cytometry (AID 1867;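 active = GFP response, as percent of the DMSO control, above the screen-wide mean plus 3 SD, about 139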;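 note: median GFP channel fluorescence of barcode-gated MEP2-GFP cells measured by flow cytometry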); conditions: S. cerevisiae MEP2-GFP strain, 3 h, at 10 µM, stronger effect = higher value, 100% means same as DMSO wells
[3] = modulators of CIT2-GFP expression in yeast, primary screen, S. cerevisiae, GFP fusion, multiplex flow cytometry (AID 1870;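 active = percent response above a set limit, the screen-wide mean plus 3 SD, cut at about 130% in these data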;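 note: barcoded CIT2-GFP strain pooled with four other GFP strains with rapamycin as positive control; median GFP fluorescence per well over plate mean of DMSO wells so 100% = DMSO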); conditions: 3 h, at 10 µM, stronger effect = higher value
[4] = modulators of LAP4-GFP expression in yeast, primary screen, S. cerevisiae, multiplex flow cytometry (AID 1873); conditions: 3 h, at 10 µM, stronger effect = higher value
[5] = modulators of AGP1-GFP expression in yeast TOR pathway, primary screen, cell-based, multiplex flow cytometry, S. cerevisiae (AID 1887;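 active = GFP signal above the screen-wide mean plus 3 SD, that is over about 124.5% of the solvent control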;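 note: AGP1-GFP fusion strain of S. cerevisiae within a five-strain barcoded multiplex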); conditions: 3 h, at 10 µM, stronger effect = higher value
[6] = RPL19A-GFP modulators, yeast TOR pathway, confirmation, cell-based, S. cerevisiae, flow cytometry, cherry picks, mother/daughter gates (AID 2270;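 active = GFP response below 50% of the DMSO control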); conditions: S. cerevisiae RPL19A-GFP strain, 3 h, at 10 µM, stronger effect = lower value, 100 = same GFP as DMSO wells
[7] = LAP4-GFP expression modulators in yeast, confirmation, cell-based, cherry picks, flow cytometry, mother/daughter gates (AID 2271;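 active = GFP response above 150% of the DMSO control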;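 note: ratio of sample to DMSO plate mean so 100% equals DMSO level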); conditions: S. cerevisiae LAP4-GFP strain, 3 h, at 10 µM, stronger effect = higher value, 100 means same as DMSO control
[8] = modulators of MEP2-GFP levels in yeast, confirmation, S. cerevisiae, flow cytometry GFP, cherry picks (AID 2272;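 active = GFP response above 150% of the DMSO control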;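 note: ratio of well signal to plate DMSO mean so 100% equals DMSO level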); conditions: S. cerevisiae MEP2-GFP strain, 3 h, at 10 µM, stronger effect = higher value
[9] = modulators of CIT2-GFP expression in yeast, confirmation, S. cerevisiae, GFP fusion, cherry picks, mother/daughter gates (AID 2274;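 active = GFP response above 150% of the DMSO level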); conditions: S. cerevisiae CIT2-GFP strain, flow cytometry, 3 h, at 10 µM, stronger effect = higher value
[10] = inhibitors of CD8+ T cell-vesicle binding, pilot screen, LFA-1/ICAM-1 modulator project, MLPCN validation set, flow cytometry (AID 2523;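 active = response below a set limit, under 55% cells CD8-positive and vesicle-bound, and CD8 cells' 90th-percentile brightness under 279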;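 for vesicle binding response: mean PE anti-B7-1 fluorescence of CD8+ cells relative to row control; 100% = QL9-loaded vesicles with DMSO vehicle in the same plate row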); conditions: 2C mouse CD8+ T cells, at 7 µM, stronger effect = lower value; double positive events: measured here: CD8+/vesicle+ event percentage
[11] = target: Regulator of G-protein signaling 16 (Homo sapiens) (UniProt O15492); assay: modulators of RGS–Galpha-o binding, primary screen, biochemical, multiplexed beads, flow cytometry, RGS4/7/8/16/19 (AID 1504); conditions: multiplexed bead flow cytometry, measured here: RGS16 interaction, at 10 µM;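 note: fluorescently labeled Galpha-o bound to GDP with aluminium fluoride binding biotinylated RGS beads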
[12] = target: Regulator of G-protein signaling 19 (Homo sapiens) (UniProt P49795); assay: as above; conditions: multiplexed bead flow cytometry, measured here: RGS19 interaction, at 10 µM
[13] = target: Regulator of G-protein signaling 7 (Homo sapiens) (UniProt P49802); assay: as above; conditions: multiplexed bead flow cytometry, measured here: RGS7 interaction, at 10 µM
[14] = target: Regulator of G-protein signaling 8 (Homo sapiens) (UniProt P57771); assay: as above; conditions: multiplexed bead flow cytometry, measured here: RGS8 interaction, at 10 µM
[15] = disruption of biotin probe capture by avidin, counter-screen for RGS protein interaction modulators, biochemical, flow cytometry, bead-based (AID 1783;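 active = inhibition above 50%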;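 note: median green fluorescence of gated singlet beads compared with DMSO control wells; 0% = DMSO wells and 100% = complete loss of bead fluorescence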); conditions: streptavidin beads, fluorescein-biotin binding; at 10 µM, stronger effect = higher value
[16] = target: Guanine nucleotide-binding protein G(o) subunit alpha (Homo sapiens) (UniProt P09471); assay: RGS8-Galphao binding modulators, confirmation, biochemical, multiplexed bead flow cytometry, single concentration (AID 1836; in the data active = binding response below about 72% or above about 130%; inactive = in between;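 note: Galphao activated as GDP AlF4 complex before binding bead RGS8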); conditions: bead-based flow cytometry RGS8-Galphao binding, fluorescence; at 10 µM; actives lie on both sides
Chain of Guanine nucleotide-binding protein G(o) subunit alpha (Homo sapiens) (P09471 whole entry, looked up): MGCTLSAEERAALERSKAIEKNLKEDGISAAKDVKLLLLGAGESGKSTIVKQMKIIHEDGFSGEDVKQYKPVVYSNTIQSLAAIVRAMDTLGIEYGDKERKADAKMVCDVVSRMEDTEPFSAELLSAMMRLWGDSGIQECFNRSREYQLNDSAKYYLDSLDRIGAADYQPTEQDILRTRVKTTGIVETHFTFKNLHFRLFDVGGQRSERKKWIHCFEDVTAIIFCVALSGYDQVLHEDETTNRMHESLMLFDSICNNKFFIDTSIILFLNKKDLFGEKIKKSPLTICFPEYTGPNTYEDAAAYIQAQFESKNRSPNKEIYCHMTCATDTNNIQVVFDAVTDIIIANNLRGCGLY

[17] = target: Guanine nucleotide-binding protein G(o) subunit alpha (Homo sapiens) (UniProt P09471); assay: RGS7-Galphao binding modulators, confirmation, biochemical, multiplexed bead flow cytometry, single concentration (AID 1837; in the data active = response below about 75% or above about 130%; inactive = in between;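 note: fluorescent Galphao activated with GDP and aluminum fluoride binding bead-coupled RGS7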); conditions: bead-based flow cytometry RGS7-Galphao binding; at 10 µM; actives lie on both sides
[18] = target: Regulator of G-protein signaling 16 (Homo sapiens) + Guanine nucleotide-binding protein G(o) subunit alpha (Homo sapiens) (UniProt O15492+P09471); assay: modulators of RGS16-Galphao protein binding, confirmation, biochemical, single concentration, multiplexed bead flow cytometry (AID 1838; in the data active = response below about 74% or above about 130%; inactive = in between;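 note: Galphao activated as the GDP aluminium fluoride complex binding bead-coupled RGS16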); conditions: bead-based flow cytometry, at 10 µM, actives lie on both sides
Chain of Regulator of G-protein signaling 16 (Homo sapiens) + Guanine nucleotide-binding protein G(o) subunit alpha (Homo sapiens) (O15492 whole entry, looked up): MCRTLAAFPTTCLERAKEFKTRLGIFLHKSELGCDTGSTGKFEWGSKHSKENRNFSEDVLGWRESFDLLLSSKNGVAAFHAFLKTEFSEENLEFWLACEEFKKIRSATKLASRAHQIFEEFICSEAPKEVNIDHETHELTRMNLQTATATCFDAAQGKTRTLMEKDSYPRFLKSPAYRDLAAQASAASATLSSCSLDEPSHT
Chain of Regulator of G-protein signaling 16 (Homo sapiens) + Guanine nucleotide-binding protein G(o) subunit alpha (Homo sapiens) (P09471 whole entry, looked up): as the sequence (P09471 whole entry, looked up) above

[19] = target: Guanine nucleotide-binding protein G(o) subunit alpha (Homo sapiens) (UniProt P09471); assay: modulators of RGS4-Galphao protein binding, confirmation, biochemical, single concentration, multiplexed bead flow cytometry (AID 1840; in the data active = binding response below about 74% or above about 130%; inactive = in between); conditions: at 10 µM, actives lie on both sides
[20] = target: Guanine nucleotide-binding protein G(o) subunit alpha (Homo sapiens) + Regulator of G-protein signaling 19 (Homo sapiens) (UniProt P09471+P49795); assay: regulators of RGS19-Galphao binding, confirmation, biochemical, single point, multiplexed bead flow cytometry (AID 1841; in the data active = response below about 50% or above about 160%; inactive = in between;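 note: 100% = no compound control and 0% = blank background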); conditions: bead-based flow cytometry RGS19-Galphao binding; at 10 µM; actives lie on both sides
Chain of Guanine nucleotide-binding protein G(o) subunit alpha (Homo sapiens) + Regulator of G-protein signaling 19 (Homo sapiens) (P09471 whole entry, looked up): as above
Chain of Guanine nucleotide-binding protein G(o) subunit alpha (Homo sapiens) + Regulator of G-protein signaling 19 (Homo sapiens) (P49795 whole entry, looked up): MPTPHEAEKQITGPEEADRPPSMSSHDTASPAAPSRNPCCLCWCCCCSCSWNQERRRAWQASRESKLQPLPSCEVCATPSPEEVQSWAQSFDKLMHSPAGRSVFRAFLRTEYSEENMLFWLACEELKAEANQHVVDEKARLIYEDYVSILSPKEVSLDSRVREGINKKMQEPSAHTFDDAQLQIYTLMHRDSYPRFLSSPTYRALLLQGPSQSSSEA

[21] = measured here: daughter cell gate
[22] = measured here: mother cell gate
[23] = measured here: daughter cell gate response
[24] = measured here: mother cell gate response

C#C[C@]1(O)CC[C@H]2[C@@H]3CCC4=CC(=O)CC[C@@H]4[C@H]3CC[C@@]21CC
percent of DMSO control GFP [1]: 96.3% (inactive)
GFP response vs DMSO [2]: 96.6% (inactive)
percent response of DMSO control [3]: 97.7% (inactive)
GFP response vs DMSO [4]: 107% (inactive)
GFP response, % of DMSO [5]: 103% (inactive)
GFP response vs DMSO [6]: 101% (inactive)
GFP response vs DMSO [6, 21]: 98.7%
GFP response vs DMSO [6, 22]: 101%
GFP response relative to DMSO [7]: 101% (inactive)
GFP response relative to DMSO [7, 23]: 102%
GFP response relative to DMSO [7, 24]: 103%
GFP response vs DMSO [8]: 95.7% (inactive)
GFP response, % of DMSO [9]: 102% (inactive)
GFP response, % of DMSO [9, 21]: 99.7%
GFP response, % of DMSO [9, 22]: 102%
double positive events [10]: 62.5%
vesicle binding response [10]: 142% (inactive)

CCCCOC(=O)Cn1c(=N)n(CCN(CC)CC)c2ccccc21
RGS16–Galpha-o binding response [11]: 0%
RGS19–Galpha-o binding response [12]: -255%
RGS7–Galpha-o binding response [13]: 165%
RGS8–Galpha-o binding response [14]: 127%
inhibition [15]: -1.7% (inactive)
binding response (% of control) [16]: 101% (inactive)
response (percent of control binding) [17]: 95.7% (inactive)
response (% of control binding) [18]: 101% (inactive)
binding response (% of control) [19]: 97.5% (inactive)
response (percent of control binding) [20]: 101% (inactive)

COc1cc2c(cc1OC)C(c1ccccc1)=NCC2
percent of DMSO control GFP [1]: 92.2% (inactive)
GFP response vs DMSO [2]: 144% (active)
percent response of DMSO control [3]: 103% (inactive)
GFP response vs DMSO [4]: 84.2% (inactive)
GFP response, % of DMSO [5]: 97.7% (inactive)
GFP response vs DMSO [6]: 98.2% (inactive)
GFP response vs DMSO [6, 21]: 97.6%
GFP response vs DMSO [6, 22]: 99.7%
GFP response relative to DMSO [7]: 88.9% (inactive)
GFP response relative to DMSO [7, 23]: 88%
GFP response relative to DMSO [7, 24]: 87.6%
GFP response vs DMSO [8]: 100% (inactive)
GFP response, % of DMSO [9]: 103% (inactive)
GFP response, % of DMSO [9, 21]: 106%
GFP response, % of DMSO [9, 22]: 102%
double positive events [10]: 59.5%
vesicle binding response [10]: 202% (inactive)

CCOc1cc(C=O)ccc1OCCSc1ccc(C)cc1
percent of DMSO control GFP [1]: 94.6% (inactive)
GFP response vs DMSO [2]: 103% (inactive)
percent response of DMSO control [3]: 77.8% (inactive)
GFP response vs DMSO [4]: 168% (active)
GFP response, % of DMSO [5]: 101% (inactive)
GFP response vs DMSO [6]: 92.9% (inactive)
GFP response vs DMSO [6, 21]: 87.7%
GFP response vs DMSO [6, 22]: 96.4%
GFP response relative to DMSO [7]: 131% (inactive)
GFP response relative to DMSO [7, 23]: 122%
GFP response relative to DMSO [7, 24]: 137%
GFP response vs DMSO [8]: 116% (inactive)
GFP response, % of DMSO [9]: 93.5% (inactive)
GFP response, % of DMSO [9, 21]: 92.7%
GFP response, % of DMSO [9, 22]: 93.3%
double positive events [10]: 60.1%
vesicle binding response [10]: 185% (inactive)

CCOC(=O)CCP(=O)(O)C(O)(c1ccccc1)c1ccccc1
inhibition [15]: 2.2% (inactive)
binding response (% of control) [16]: 99.3% (inactive)
response (percent of control binding) [17]: 101% (inactive)
response (% of control binding) [18]: 101% (inactive)
binding response (% of control) [19]: 100% (inactive)
response (percent of control binding) [20]: 99.5% (inactive)

COc1ccc(C(=O)COC(=O)c2ccc3ccccc3n2)cc1
RGS16–Galpha-o binding response [11]: -0.98%
RGS19–Galpha-o binding response [12]: 167%
RGS7–Galpha-o binding response [13]: 39%
RGS8–Galpha-o binding response [14]: 28.9%
inhibition [15]: -1% (inactive)
binding response (% of control) [16]: 95.5% (inactive)
response (percent of control binding) [17]: 86.7% (inactive)
response (% of control binding) [18]: 95.4% (inactive)
binding response (% of control) [19]: 92.6% (inactive)
response (percent of control binding) [20]: 93.7% (inactive)
